AC50 and outcome data for four molecules are collected here from PubChem BioAssay (EPA / NIEHS).

Read-out in assay [1]: Monokine induced gamma interferon (MIG), CXCL9 (gene 4283)
In words: BSK_hDFCGF_MIG: BioMAP Diversity Plus: hDFCGF Assay for Monokine induced gamma interferon (MIG) Biomarker Activity (AID 2283063). Particulars: primary human foreskin fibroblasts; actives raise or lower the signal. Put shortly:
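Fibroblasts (human foreskin, primary) dosed, 24 h, MIG by ELISA; fit bidirectional vs DMSO.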

Read-out in assay [2]: Vascular cell adhesion molecule 1 (VCAM1), VCAM1 (gene 7412)
The assay can be described thus: BSK_hDFCGF_VCAM1: BioMAP Diversity Plus: hDFCGF Assay for Vascular cell adhesion molecule 1 (VCAM1) Biomarker Activity (AID 2283065).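 On AC50: VCAM-1 protein level quantified by ELISA after 24 h chemical exposure.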 To be noted: primary human foreskin fibroblasts; actives raise or lower the signal. The method, boiled down:
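ELISA read-out of VCAM-1 on human skin fibroblasts, 24 h post-dose; gain or loss of signal fitted bidirectionally against DMSO baseline.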

Read-out in assay [3]: Plasminogen activator inhibitor-1 (PAI1), SERPINE1 (gene 5054)
The assay can be described thus: BSK_hDFCGF_PAI1: BioMAP Diversity Plus: hDFCGF Assay for Plasminogen activator inhibitor-1 (PAI1) Biomarker Activity (AID 2283066). To be noted: primary human foreskin fibroblasts; actives raise or lower the signal. The method, boiled down:
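Primary dermal fibroblasts (human foreskin), hDFCGF system; compound 24 h; PAI-1 by ELISA; bidirectional fit vs DMSO control.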

Read-out in assay [4]: Intercellular Adhesion Molecule 1 (ICAM1), ICAM1 (gene 3383)
The assay can be described thus: BSK_KF3CT_ICAM1: BioMAP Diversity Plus: KF3CT Assay for Intercellular Adhesion Molecule 1 (ICAM1) Biomarker Activity (AID 2283067). Particulars: primary human keratinocytes with fibroblasts; actives raise or lower the signal. The method, boiled down: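 ELISA readout of ICAM-1; KF3CT human skin co-culture (keratinocytes + foreskin fibroblasts), 24 h post-dose; gain/loss fit vs DMSO baseline.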

Read-out in assay [5]: Interferon-gamma inducible Protein 10 (IP10), CXCL10 (gene 3627)
In words: BSK_KF3CT_IP10: BioMAP Diversity Plus: KF3CT Assay for Interferon-gamma inducible Protein 10 (IP10) Biomarker Activity (AID 2283068). To be noted: primary human keratinocytes with fibroblasts; actives raise or lower the signal. The method, boiled down: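 ELISA read-out of IP-10 after 24 h chemical dosing of human skin primary co-culture (keratinocytes, foreskin fibroblasts). Gain or loss of signal relative to DMSO, bidirectional curve fit.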

Assay [6] in a line: BSK_KF3CT_SRB: Viability Assessment in the BioMAP Diversity Plus: KF3CT Assay (AID 2283069).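 Further: total protein by sulforhodamine B staining as a cytotoxicity measure; read 24 h after compound addition.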 To be noted: primary human keratinocytes with fibroblasts. Put shortly: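 Human keratinocyte and foreskin fibroblast co-culture exposed to chemical for 24 h. Total protein measured in parallel cultures by 0.1% sulforhodamine B staining after 10% TCA fixation, read at 560 nm; bidirectional fit relative to DMSO.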

Read-out in assay [7]: Interleukin-1 alpha (IL1a), IL1A (gene 3552)
The assay can be described thus: BSK_KF3CT_IL1a: BioMAP Diversity Plus: KF3CT Assay for Interleukin-1 alpha (IL1a) Biomarker Activity (AID 2283070). To be noted: primary human keratinocytes with fibroblasts; actives raise or lower the signal. The method, boiled down:
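Primary human keratinocyte plus foreskin fibroblast co-culture, dosed and measured at 24 h in 96-well plates. IL-1a level quantified by ELISA; bidirectional fit relative to DMSO.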

Read-out in assay [8]: TIMP metallopeptidase inhibitor 2 (TIMP2), TIMP2 (gene 7077)
In words: BSK_KF3CT_TIMP2: BioMAP Diversity Plus: KF3CT Assay for TIMP metallopeptidase inhibitor 2 (TIMP2) Biomarker Activity (AID 2283071). To be noted: primary human keratinocytes with fibroblasts; actives raise or lower the signal. Put shortly:
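Cells: human keratinocytes co-cultured with foreskin fibroblasts. Treat with chemical, 24 h. Measure TIMP-2 by ELISA; fit curves bidirectionally vs DMSO baseline.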

Read-out in assay [9]: Transforming growth factor beta 1 (TGFb1), TGFB1 (gene 7040)
In words: BSK_KF3CT_TGFb1: BioMAP Diversity Plus: KF3CT Assay for Transforming growth factor beta 1 (TGFb1) Biomarker Activity (AID 2283072). To be noted: primary human keratinocytes with fibroblasts; actives raise or lower the signal. The method, boiled down: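 Primary human skin cells (keratinocytes, foreskin fibroblasts) were co-cultured, exposed to test chemical and sampled at 24 h. TGF-b1 levels were measured by ELISA and fitted bidirectionally relative to DMSO.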

Read-out in assay [10]: Matrix Metallopeptidase 9 (MMP9), MMP9 (gene 4318)
The assay can be described thus: BSK_KF3CT_MMP9: BioMAP Diversity Plus: KF3CT Assay for Matrix Metallopeptidase 9 (MMP9) Biomarker Activity (AID 2283074).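 On AC50: MMP9 protein level quantified by ELISA in the co-culture.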 Particulars: primary human keratinocytes with fibroblasts; actives raise or lower the signal. Put shortly:
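Human keratinocyte and foreskin fibroblast co-culture exposed to chemicals for 24 h; MMP9 biomarker measured by ELISA, bidirectional fitting relative to DMSO; cytotoxicity tracked by SRB total protein staining in parallel cultures.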

Read-out in assay [11]: urokinase plasminogen activator (uPA), PLAU (gene 5328)
The assay can be described thus: BSK_KF3CT_uPA: BioMAP Diversity Plus: KF3CT Assay for urokinase plasminogen activator (uPA) Biomarker Activity (AID 2283075). To be noted: primary human keratinocytes with fibroblasts; actives raise or lower the signal. Put shortly: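 Primary human keratinocyte/foreskin fibroblast co-culture exposed to chemical; uPA measured by ELISA at 24 h. Bidirectional fit versus DMSO, with parallel SRB total-protein staining for cytotoxicity.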

Read-out in the next assay: CD40, CD40 (gene 958)
The assay can be described thus: BSK_LPS_CD40: BioMAP Diversity Plus: LPS Assay for CD40 Biomarker Activity (AID 2283076). To be noted: primary human HUVEC with PBMC; actives raise or lower the signal. Put shortly: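 ELISA readout of CD40 in HUVEC/PBMC co-culture (BSK_LPS system), 24 h post-dosing; bidirectional curve fit, DMSO baseline; parallel SRB total-protein staining for cytotoxicity.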

Read-out in assay [12]: E-selectin (Homo sapiens) (UniProt P16581)
The assay can be described thus: BSK_LPS_Eselectin: BioMAP Diversity Plus: LPS Assay for Eselectin Biomarker Activity (AID 2283077). Particulars: primary human HUVEC with PBMC; actives raise or lower the signal. The method, boiled down: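 ELISA readout of E-selectin, 24 h post-dose, HUVEC + PBMC co-culture (LPS system). Gain or loss of signal vs DMSO baseline, bidirectional fit.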

Read-out in assay [13]: Interleukin-8 (IL8), CXCL8 (gene 3576)
In words: BSK_LPS_IL8: BioMAP Diversity Plus: LPS Assay for Interleukin-8 (IL8) Biomarker Activity (AID 2283078). To be noted: primary human HUVEC with PBMC; actives raise or lower the signal. The method, boiled down:
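HUVEC + PBMC co-culture, LPS-activated; test chemicals dosed, IL-8 read by ELISA at 24 h. Bidirectional curve fit vs DMSO baseline (gain or loss of signal).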

Assay [14] in a line: BSK_LPS_SRB: Viability Assessment in the BioMAP Diversity Plus: LPS Assay (AID 2283079).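 Further: total protein by sulforhodamine B absorbance as a cytotoxicity measure; measured one day after compound addition; fitted in both directions against DMSO so loss or gain of signal counts.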 To be noted: primary human HUVEC with PBMC. Put shortly: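 HUVEC + PBMC co-culture, LPS-stimulated; compound 24 h. 10% TCA fix, 0.1% SRB stain, A560. Bidirectional fit vs DMSO.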
Read-out in assay [15]: Interleukin-1 alpha (IL1a), IL1A (gene 3552)
In words: BSK_LPS_IL1a: BioMAP Diversity Plus: LPS Assay for Interleukin-1 alpha (IL1a) Biomarker Activity (AID 2283080). To be noted: primary human HUVEC with PBMC; actives raise or lower the signal. Put shortly:
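HUVEC/PBMC co-culture, LPS system; 24 h after dosing; IL-1a by ELISA; gain or loss of signal fitted bidirectionally vs DMSO baseline.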

Read-out in assay [16]: Monocyte Chemoattractant Protein-1 (MCP1), CCL2 (gene 6347)
The assay can be described thus: BSK_LPS_MCP1: BioMAP Diversity Plus: LPS Assay for Monocyte Chemoattractant Protein-1 (MCP1) Biomarker Activity (AID 2283081). Particulars: primary human HUVEC with PBMC; actives raise or lower the signal. Put shortly:
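ELISA read-out of MCP-1 after 24 h chemical dosing of a human umbilical vein endothelial cell/peripheral blood mononuclear cell co-culture stimulated with LPS. Gain or loss of signal fitted relative to DMSO controls.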

Read-out in assay [17]: C-C motif chemokine 2 (Homo sapiens) (UniProt P13500)
In words: BSK_KF3CT_MCP1: BioMAP Diversity Plus: KF3CT Assay for Monocyte Chemoattractant Protein 1 (MCP1/CCL2) Biomarker Activity (AID 2283073). To be noted: primary human keratinocytes with fibroblasts; actives raise or lower the signal. The method, boiled down: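 KF3CT skin co-culture (keratinocytes/foreskin fibroblasts), 24 h post-dose; MCP-1 by ELISA; gain/loss of signal fit bidirectionally vs DMSO baseline.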

The nature of assay [18]: BSK_LPS_PGE2: BioMAP Diversity Plus: LPS Assay for Prostaglandin E2 (PGE2) Biomarker Activity (AID 2283082). Particulars: primary human HUVEC with PBMC; actives raise or lower the signal. Put shortly: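 LPS-activated HUVEC/PBMC co-culture; cmpd dosed, 24 h; PGE2 by ELISA; bidirectional fit vs DMSO; SRB (0.1%, TCA-fixed, 560 nm) in parallel plates for overt cytotox.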

Calls of active or inactive are those of the source. How the source made its calls: active means hit-call score of the fitted dose curve at least 0.9, where 1 is the maximum; inactive means score below 0.9.

Chain of E-selectin (Homo sapiens) (P16581 whole entry, looked up): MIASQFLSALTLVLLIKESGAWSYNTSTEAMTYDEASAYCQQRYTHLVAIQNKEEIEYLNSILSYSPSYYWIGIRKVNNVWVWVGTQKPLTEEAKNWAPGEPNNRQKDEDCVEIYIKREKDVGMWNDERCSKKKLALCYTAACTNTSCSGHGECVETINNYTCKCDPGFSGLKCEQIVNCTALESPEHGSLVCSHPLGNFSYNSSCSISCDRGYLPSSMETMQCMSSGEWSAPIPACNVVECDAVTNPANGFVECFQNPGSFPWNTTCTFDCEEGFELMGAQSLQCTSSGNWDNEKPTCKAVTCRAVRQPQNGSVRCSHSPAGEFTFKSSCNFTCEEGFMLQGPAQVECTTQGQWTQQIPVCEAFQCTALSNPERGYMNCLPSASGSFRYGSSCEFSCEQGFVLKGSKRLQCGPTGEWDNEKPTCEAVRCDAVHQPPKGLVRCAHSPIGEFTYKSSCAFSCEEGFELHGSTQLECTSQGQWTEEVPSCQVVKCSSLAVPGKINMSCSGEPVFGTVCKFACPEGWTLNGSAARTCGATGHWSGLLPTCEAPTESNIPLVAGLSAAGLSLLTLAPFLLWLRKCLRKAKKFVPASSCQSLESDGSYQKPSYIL

With `On1ccccc1=S`, the AC50 in assay [1] was 0.204 µM (active); in assay [2] it was 0.479 µM (active); in assay [3], 1.7 µM (active); in assay [4], 10.4 µM (active); in [5] it was 10.3 µM (active); in [6], 6.33 µM (active). Besides, the concentration at half-maximal activity (AC50) was 10.2 µM (active) in assay [7]; 11.6 µM (active) in [8]; 9.8 µM (active) in [9]; 8.53 µM (active) in [10]; 11 µM (active) in [11]; 19.8 µM (active) with CD40, CD40 (gene 958). The AC50 is 31.2 µM (active) in assay [12], 26.2 µM (active) in [14] and 19.8 µM (active) in assay [15]. The result in assay [13] and in assay [16] was inactive.
Regarding `COC(=O)c1ccccc1O`, the outcome in assay [1], in assay [2], in assay [4], in assay [5], in assay [6] and in assay [7] was inactive. Further, the outcome is “inactive” in assay [8]; “inactive” in assay [9]; “inactive” in [17]; “inactive” in [10]; “inactive” in [11]; “inactive” in the assay with CD40, CD40 (gene 958). Moreover, the result in [12], in assay [13], in assay [14] and in [15] was inactive.
Turning to `O=C(NS(=O)(=O)/C=C/c1ccccc1)c1ccc(F)cc1Cl`, the result in assay [1], in [2], in [3], in [4], in assay [5] and in [6] was inactive. The outcome in assay [9] was “inactive”; in [17] it was “inactive”; in assay [10], “inactive”; in assay [11], “inactive”; in the assay with CD40, CD40 (gene 958), “inactive”; in assay [13] it was “inactive”. In addition, the outcome in [14], in assay [15], in assay [16] and in assay [18] was inactive. The concentration at half-maximal activity (AC50) in assay [8] was 20 µM (active).
Turning to `C1=CCCC=CCCC=CCC1`, the result in [1], in assay [2], in [4], in [5], in [6] and in assay [8] was inactive. The outcome is “inactive” in [9]; “inactive” in assay [17]; “inactive” in assay [10]; “inactive” in [11]; “inactive” with CD40, CD40 (gene 958); “inactive” in assay [12]. Besides, the outcome in [13], in [14], in assay [15] and in [18] was inactive.

What is called AC50 is the midpoint of the concentration-response curve, whichever way the signal moves.
